About 8,600 (12%) of roughly 69,000 compounds showed an effect of 50% or more. The entries come from a sample that favours strong results as a whole.
What follows are molecules tested on Plasmodium berghei (assay: Screen against P. berghei liver stage (PbLuc), transformed with Luciferase, at 10uM). Settings: tested at 10 uM.
Type: functional, HepG2

Going from CC(=O)N1CCC(c2cccc(-c3cccc(C(=O)O)c3)n2)CC1 to COCCOc1cccc(C(=O)N2CCCC(n3cccn3)C2)c1 (stereo unspecified), the INHIBITION falls from 25.8% to 9.94%.

Going from Cc1cnn(CC2CCCN2C(=O)c2ccc(Cl)cc2F)c1 (stereo unspecified) to COCCC(=O)N1CCCC(CCc2ccc(F)c(F)c2)C1 (stereo unspecified), the INHIBITION rises from 3.73% to 4.97%.

First: CCc1nc(C2CCCN(C(=O)c3c(C)noc3C)C2)no1 (stereo unspecified)
Second: Cc1noc(C)c1-c1cccc(C2CCCNC2)n1 (stereo unspecified)
The INHIBITION of the first is higher: 45.1% for the first, -57.4% for the second.

Going from CCCc1ccc2oc(C(=O)N3CCN(CCC(N)=O)CC3)c(C)c2c1 to O=C(CCC1CCCN(C(=O)CCc2ccc(F)c(F)c2)C1)NC1CC1 (stereo unspecified), the INHIBITION rises from 18.5% to 75.4%.

Going from Cc1c(NC(=O)CN2CCC(Oc3cnccn3)CC2)cnn1C to O=C(c1cnccn1)N1CCC2(CC1)CC(Oc1ccccc1)CO2 (stereo unspecified), the INHIBITION rises from 0.696% to 41.3%.

Compared with O=C(CCC1CCCN(S(=O)(=O)C2CC2)C1)Nc1ccc(Cl)cc1 (stereo unspecified), COCCC(=O)N1CCCC(CCC(=O)Nc2ccc(Cl)cc2)C1 (stereo unspecified) is higher in INHIBITION: 28% for the first, 57.2% for the second.

Compared with COCCC(=O)N1CCCC(CCC(=O)NCc2cccc(OC)c2)C1 (stereo unspecified), COCCC(=O)N1CCCC(CCC(=O)NCc2ccccc2F)C1 (stereo unspecified) is lower in INHIBITION: 9.52% for the first, -4.12% for the second.

Compared with Cc1ccc(-c2nc3cc(S(=O)(=O)N4CCCC4)ccc3n2C)o1, Cc1ccc(Oc2ccc(NC(=O)NCC3CCOC3)cn2)cc1C (stereo unspecified) is higher in INHIBITION: 14.1% for the first, 58.2% for the second.

First: CCc1cccc2cc(CNCCOC)c(=O)[nH]c12
Second: COCCNC(=O)c1ccc(NCc2csc(C)n2)cc1Cl
The INHIBITION of the first is higher: 24.95% for the first, 16% for the second.

First: O=C(CCn1ccnc1)N1CCCC(n2cncn2)C1 (stereo unspecified)
Second: CS(=O)(=O)CC(=O)N1C[C@H]2CCC[C@@]2(COc2ccccn2)C1
The INHIBITION of the first is higher: 49% for the first, -0.453% for the second.

Going from c1cncc(N2CCCC3(CCN(CC4CCCO4)CC3)C2)c1 (stereo unspecified) to c1ccc(CN2CCCC3(CCN(CC4CCCO4)CC3)C2)nc1 (stereo unspecified), the INHIBITION rises from 3.58% to 62%.

Going from Cc1cccc(CN2CCCC3(CCN(CC4CCCO4)CC3)C2)n1 (stereo unspecified) to c1cc(CN2CCCC3(CCN(CC4CCCO4)CC3)C2)n[nH]1 (stereo unspecified), the INHIBITION falls from 53% to 47.5%.

Going from Cc1cccc(CN2CCOCC3(CCN(C4CCOCC4)C3)C2)n1 (stereo unspecified) to CCN1CCOCC2(CCCN(C(=O)c3ccncc3F)C2)C1 (stereo unspecified), the INHIBITION rises from -34.9% to 27.2%.

First: Cn1ccnc1CN1CCCC2(CCN(CC3CCCO3)CC2)C1 (stereo unspecified)
Second: Cn1cccc1CN1CCC2(CCCN(C(=O)c3cccnc3)C2)CC1
The INHIBITION of the first is higher: 38.1% for the first, -43.1% for the second.

Going from c1cc(CN2CCc3c(nnn3CC3CC3)C2COCC2CC2)co1 (stereo unspecified) to c1coc(CN2CC[C@H]3O[C@@H](COCC4CC4)CC[C@H]32)c1, the INHIBITION rises from 27.4% to 53.9%.

First: Cc1c(C(=O)N2CCCN(S(C)(=O)=O)CC2)cnn1C
Second: CC(C)CS(=O)(=O)N1C[C@@H]2C[C@H](C(=O)Nc3cccnc3)[C@H](C1)O2
The INHIBITION of the first is higher: -4.96% for the first, -10.3% for the second.

Compared with N#CCCCS(=O)(=O)NC1(c2ccc(F)cc2)CC1, O=C(NCC1CCOC1)Nc1ccc(Oc2ccc(F)cc2)nc1 (stereo unspecified) is lower in INHIBITION: 26.4% for the first, 3.67% for the second.

Compared with O=C(NCC1CCOC1)Nc1ccc(Oc2cccc(F)c2)nc1 (stereo unspecified), O=C(NCC1CCOC1)Nc1ccc(OCC(F)(F)F)nc1 (stereo unspecified) is higher in INHIBITION: -8.15% for the first, 23.2% for the second.

Compared with CN(C)c1ccc(NC(=O)NCC2CCOC2)cn1 (stereo unspecified), CCN(CC)c1ccc(NC(=O)NCC2CCOC2)cn1 (stereo unspecified) is lower in INHIBITION: 77.85% for the first, -45.3% for the second.

Compared with COc1ncccc1CNC(=O)NCCNS(C)(=O)=O, CC1CCc2nn(CCNC(=O)Cc3cccs3)c(=O)cc2C1 (stereo unspecified) is lower in INHIBITION: -9.37% for the first, -45.7% for the second.

Compared with CN1N=C(C(=O)N(Cc2ccco2)C2CC2)CCC1=O, CN(C)C(=O)COC[C@H]1CC[C@@H]2[C@@H](CCN2Cc2ccco2)O1 is lower in INHIBITION: 19% for the first, -11.6% for the second.

Compared with Cc1c(Br)cccc1C(=O)NCC1CCNCC1, Cc1ccnc(NC(=O)C2CCCO2)c1 (stereo unspecified) is higher in INHIBITION: 39.7% for the first, 62.3% for the second.

Compared with CCSCc1ccnc(NC(=O)C2CCCO2)c1 (stereo unspecified), Cc1nccn1-c1cc(CNC(=O)C2CCCO2)ccn1 (stereo unspecified) is higher in INHIBITION: -4.26% for the first, 21% for the second.

Compared with CC(C)(C)c1cc(NC(=O)C2COCCO2)n(-c2ccccn2)n1 (stereo unspecified), CC(C)(C)c1cc(NC(=O)C2CCCO2)n(-c2ccccn2)n1 (stereo unspecified) is higher in INHIBITION: 30.7% for the first, 52.5% for the second.

Going from CCC(CC)n1nc(C)cc1NC(=O)C1CCCO1 (stereo unspecified) to CCOCC1CCN(C(=O)c2sc(C)cc2OC(F)F)CC1, the INHIBITION rises from -56.4% to 0.325%.

First: COc1cc(CCC(=O)NC2CCN(C)CC2)ccc1OCC(F)(F)F
Second: COC[C@H]1CC[C@@H]2[C@@H](CCN2Cc2ccco2)O1
The INHIBITION of the first is lower: -14.7% for the first, -6.39% for the second.

First: Cc1nc(CN(CCS(C)(=O)=O)C(C)C)no1
Second: CN(Cc1ccco1)C(=O)CN1C(=O)c2cc(Cl)c(Cl)cc2C1=O
The INHIBITION of the first is higher: 49.3% for the first, 39.2% for the second.

First: c1ccc(COC[C@H]2CC[C@H]3[C@H](CCN3Cc3ccco3)O2)nc1
Second: c1ccc(COC[C@H]2CC[C@H]3[C@H](CCN3Cc3cccs3)O2)nc1
The INHIBITION of the first is higher: 51.3% for the first, 49.7% for the second.

First: c1coc(CN2CC[C@@H]3O[C@@H](COCC4CCOCC4)CC[C@@H]32)c1
Second: c1csc(CN2CC[C@H]3O[C@@H](COCC4CC4)CC[C@H]32)c1
The INHIBITION of the first is lower: -30% for the first, 73% for the second.

Compared with c1ccc(COC[C@H]2CC[C@H]3[C@H](CCN3c3ncccn3)O2)nc1, c1cncc(COC[C@H]2CC[C@H]3[C@H](CCN3Cc3cccs3)O2)c1 is higher in INHIBITION: 26.4% for the first, 31.8% for the second.

First: c1coc(CN2CC[C@@H]3O[C@@H](COCc4ccncc4)CC[C@@H]32)c1
Second: Cc1cccc(COC[C@H]2CC[C@H]3[C@H](CCN3Cc3ccco3)O2)n1
The INHIBITION of the first is lower: 0.164% for the first, 68.4% for the second.

Going from Cc1cccc(COC[C@@H]2CC[C@H]3[C@H](CCN3Cc3ccco3)O2)n1 to Cn1cc(C[C@H]2[C@H](O)CCN2CC2CCOCC2)cn1, the INHIBITION falls from 43.5% to 6.6%.

Going from O=C1CNc2ncnc(NCc3cccs3)c2N1 to O=C1COC2(CCN(Cc3ccoc3)CC2)CN1, the INHIBITION rises from -25.5% to -0.813%.

From ChEMBL document CHEMBL4513216, “Probing the Open Global Health Chemical Diversity Library for Multistage-Active Starting Points for Next-Generation Antimalarials” (ACS Infect Dis, 2020)
